Laboratory results: PubChem BioAssay AID1159580 (chemical genetic matrix, 2015)
Screen size: about 5,500 compounds; about 2,000 (36%) were called active. About 18% were inconclusive and are not listed. The list shows a part of the results. Unmarked numbers belong to inactive results. Cut-off read from the data, not from the text of the source: active = normalized growth mostly below about 0.91 (no sharp cut-off); inconclusive = no clear call, values can overlap the other calls; inactive = mostly above about 0.92.

Experiment: chemical genetic growth profiling, strain panel (AID 1159580);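 note: tested at 20 µM; growth read once vehicle control cultures reached saturation at 30 °C; 1 = growth at the plate median or of vehicle wells; lower values mean less growth of the strain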
Settings: growth OD

Work on CC(=O)[C@@]1(O)CCC2C3CCC4=CC(=O)CC[C@]4(C)C3CC[C@@]21C (stereo partly drawn) yielded a normalized growth (S. cerevisiae deletion strains, locus YJR066W, strain TOR1, active compounds read low) of 0.93, a normalized growth (S. cerevisiae deletion strains, locus YKL009W, strain mrt4, active compounds read low) of 0.995 and a normalized growth (S. cerevisiae deletion strains, locus YKL068W, active compounds read low) of 1.01. The normalized growth (S. cerevisiae deletion strains, locus YKL085W, strain MDH1 (second series), active compounds read low) was 1.02, the normalized growth (S. cerevisiae deletion strains, locus YKL085W, strain MDH1, active compounds read low) was 1.02 and the normalized growth (S. cerevisiae deletion strains, locus YKL160W, strain elf1, active compounds read low) was 0.997. The normalized growth (S. cerevisiae deletion strains, locus YKL190W, strain CNB1, active compounds read low) was 0.998, the normalized growth (S. cerevisiae deletion strains, locus YKR001C, strain vps1, active compounds read low) was 1.06 and the normalized growth (S. cerevisiae deletion strains, locus YKR026C, strain gcn3, active compounds read low) was 0.966. For the same molecule, the normalized growth (S. cerevisiae deletion strains, locus YKR091W, strain srl3, active compounds read low) was 0.991, the normalized growth (S. cerevisiae deletion strains, locus YLL001W, strain dnm1, active compounds read low) was 0.98 and the normalized growth (S. cerevisiae deletion strains, locus YLL026W, active compounds read low) was 0.994. It also gave a normalized growth (S. cerevisiae deletion strains, locus YLL041C, strain sdh2, active compounds read low) of 0.99, a normalized growth (S. cerevisiae deletion strains, locus YLR027C, strain aat2, active compounds read low) of 1 and a normalized growth (S. cerevisiae deletion strains, locus YLR039C, strain RIC1, active compounds read low) of 0.841. The normalized growth (S. cerevisiae deletion strains, locus YLR058C, strain SHM2, active compounds read low) was 0.987, the normalized growth (S. cerevisiae deletion strains, locus YLR102C, strain apc9, active compounds read low) was 1.01 and the normalized growth (S. cerevisiae deletion strains, locus YLR113W, strain HOG1, active compounds read low) was 0.97. The normalized growth (S. cerevisiae deletion strains, locus YLR221C, strain rsa3, active compounds read low) was 1, the normalized growth (S. cerevisiae deletion strains, locus YLR258W, strain gsy2, active compounds read low) was 0.993 and the normalized growth (S. cerevisiae deletion strains, locus YLR262C, strain YPT6 (second series), active compounds read low) was 0.823 (active). It also gave a normalized growth (S. cerevisiae deletion strains, locus YLR262C, strain YPT6, active compounds read low) of 0.805, a normalized growth (S. cerevisiae deletion strains, locus YLR268W, strain sec22, active compounds read low) of 1.01 and a normalized growth (S. cerevisiae deletion strains, locus YLR320W, strain mms22, active compounds read low) of 0.939. It also gave a normalized growth (S. cerevisiae deletion strains, locus YLR330W, strain CHS5, active compounds read low) of 1, a normalized growth (S. cerevisiae deletion strains, locus YLR342W, strain FKS1 (second series), active compounds read low) of 0.987 and a normalized growth (S. cerevisiae deletion strains, locus YLR342W, strain FKS1, active compounds read low) of 0.989. For the same molecule, the normalized growth (S. cerevisiae deletion strains, locus YLR357W, strain rsc2, active compounds read low) was 1.01, the normalized growth (S. cerevisiae deletion strains, locus YLR370C, strain arc18, active compounds read low) was 0.984 and the normalized growth (S. cerevisiae deletion strains, locus YLR371W, strain rom2, active compounds read low) was 1.01. For the same molecule, the normalized growth (S. cerevisiae deletion strains, locus YLR384C, strain iki3, active compounds read low) was 1.01, the normalized growth (S. cerevisiae deletion strains, locus YLR418C, strain cdc73, active compounds read low) was 1.01 and the normalized growth (S. cerevisiae deletion strains, locus YML016C, strain PPZ1, active compounds read low) was 0.986. It also gave a normalized growth (S. cerevisiae deletion strains, locus YML032C, strain rad52, active compounds read low) of 0.981, a normalized growth (S. cerevisiae deletion strains, locus YML120C, strain ndi1, active compounds read low) of 1.01 and a normalized growth (S. cerevisiae deletion strains, locus YML124C, strain tub3, active compounds read low) of 1. The normalized growth (S. cerevisiae deletion strains, locus YMR058W, strain fet3, active compounds read low) was 0.996, the normalized growth (S. cerevisiae deletion strains, locus YMR078C, strain ctf18, active compounds read low) was 0.992 and the normalized growth (S. cerevisiae deletion strains, locus YMR125W, strain sto1, active compounds read low) was 0.984. It also gave a normalized growth (S. cerevisiae deletion strains, locus YMR129W, active compounds read low) of 0.982, a normalized growth (S. cerevisiae deletion strains, locus YMR205C, strain PFK2, active compounds read low) of 0.957 and a normalized growth (S. cerevisiae deletion strains, locus YMR223W, strain ubp8, active compounds read low) of 0.995. It also gave a normalized growth (S. cerevisiae deletion strains, locus YMR231W, strain pep5, active compounds read low) of 0.996, a normalized growth (S. cerevisiae deletion strains, locus YMR307W, strain GAS1, active compounds read low) of 0.97 and a normalized growth (S. cerevisiae deletion strains, locus YNL067W, strain RPL9B, active compounds read low) of 0.999. The normalized growth (S. cerevisiae deletion strains, locus YNL071W, strain lat1, active compounds read low) was 1, the normalized growth (S. cerevisiae deletion strains, locus YNL183C, strain NPR1, active compounds read low) was 0.907 and the normalized growth (S. cerevisiae deletion strains, locus YNL209W, strain ssb2, active compounds read low) was 0.995. The normalized growth (S. cerevisiae deletion strains, locus YNL233W, strain BNI4, active compounds read low) was 1, the normalized growth (S. cerevisiae deletion strains, locus YNL248C, strain rpa49, active compounds read low) was 0.999 and the normalized growth (S. cerevisiae deletion strains, locus YNL250W, strain rad50, active compounds read low) was 1.01. The normalized growth (S. cerevisiae deletion strains, locus YNL271C, strain bni1, active compounds read low) was 1, the normalized growth (S. cerevisiae deletion strains, locus YNL298W, strain CLA4, active compounds read low) was 1.01 and the normalized growth (S. cerevisiae deletion strains, locus YNL307C, strain MCK1, active compounds read low) was 1.01. For the same molecule, the normalized growth (S. cerevisiae deletion strains, locus YNL322C, strain KRE1 (second series), active compounds read low) was 0.996, the normalized growth (S. cerevisiae deletion strains, locus YNL322C, strain KRE1, active compounds read low) was 0.994 and the normalized growth (S. cerevisiae deletion strains, locus YNR049C, strain mso1, active compounds read low) was 0.988. The normalized growth (S. cerevisiae deletion strains, locus YNR052C, strain pop2, active compounds read low) was 1, the normalized growth (S. cerevisiae deletion strains, locus YOL012C, strain htz1) was 0.769 and the normalized growth (S. cerevisiae deletion strains, locus YOL147C, strain pex11, active compounds read low) was 1.01. It also gave a normalized growth (S. cerevisiae deletion strains, locus YOR001W, strain rrp6, active compounds read low) of 1, a normalized growth (S. cerevisiae deletion strains, locus YOR061W, strain CKA2, active compounds read low) of 0.993 and a normalized growth (S. cerevisiae deletion strains, locus YOR069W, strain VPS5, active compounds read low) of 0.996. The normalized growth (S. cerevisiae deletion strains, locus YOR070C, strain gyp1, active compounds read low) was 0.994, the normalized growth (S. cerevisiae deletion strains, locus YOR080W, strain dia2, active compounds read low) was 0.991 and the normalized growth (S. cerevisiae deletion strains, locus YOR083W, strain WHI5, active compounds read low) was 1. For the same molecule, the normalized growth (S. cerevisiae deletion strains, locus YOR106W, strain vam3, active compounds read low) was 1.02, the normalized growth (S. cerevisiae deletion strains, locus YOR136W, strain idh2, active compounds read low) was 1.01 and the normalized growth (S. cerevisiae deletion strains, locus YOR144C, strain elg1, active compounds read low) was 1. For the same molecule, the normalized growth (S. cerevisiae deletion strains, locus YOR184W, strain ser1, active compounds read low) was 0.943, the normalized growth (S. cerevisiae deletion strains, locus YOR231W, strain MKK1, active compounds read low) was 0.965 and the normalized growth (S. cerevisiae deletion strains, locus YOR265W, strain rbl2, active compounds read low) was 1. It also gave a normalized growth (S. cerevisiae deletion strains, locus YOR270C, strain vph1, active compounds read low) of 0.974, a normalized growth (S. cerevisiae deletion strains, locus YOR290C, strain snf2, active compounds read low) of 0.953 and a normalized growth (S. cerevisiae deletion strains, locus YOR316C, strain cot1, active compounds read low) of 1. The normalized growth (S. cerevisiae deletion strains, locus YPL051W, strain arl3, active compounds read low) was 0.995, the normalized growth (S. cerevisiae deletion strains, locus YPL055C, strain LGE1, active compounds read low) was 1.02 and the normalized growth (S. cerevisiae deletion strains, locus YPL078C, strain atp4, active compounds read low) was 0.997. It also gave a normalized growth (S. cerevisiae deletion strains, locus YPL106C, strain sse1, active compounds read low) of 1.02, a normalized growth (S. cerevisiae deletion strains, locus YPL240C, strain hsp82, active compounds read low) of 0.987 and a normalized growth (S. cerevisiae deletion strains, locus YPL241C, strain CIN2, active compounds read low) of 0.995. For the same molecule, the normalized growth (S. cerevisiae deletion strains, locus YPL256C, strain CLN2, active compounds read low) was 0.96, the normalized growth (S. cerevisiae deletion strains, locus YPR119W, strain clb2, active compounds read low) was 1 and the normalized growth (S. cerevisiae deletion strains, locus YPR141C, strain kar3, active compounds read low) was 0.992. The normalized growth (S. cerevisiae deletion strains, locus YPR163C, strain tif3, active compounds read low) was 0.998, the normalized growth (S. cerevisiae deletion strains, locus YPR167C, strain met16, active compounds read low) was 1 and the normalized growth (S. cerevisiae deletion strains, strain wtn01, active compounds read low) was 1.05. For the same molecule, the normalized growth (S. cerevisiae strains, strain wild type, active compounds read low) was 0.991.
